Test [1] can be described thus: High-throughput drug toxicity screening in the BPDCN cell line Gen2.2 (AID 1224824; call rule not given here). As to conditions: Gen2.2 BPDCN cells; at 45.8 µM (top of the series) unless noted. The method, boiled down: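 Gen2.2 cells (500/well) in phenol red-free RPMI with 10% FBS were exposed to compounds for 48 h at 37 °C, 5% CO2. Viability was read by CellTiter-Glo luminescence and normalized to DMSO (100%) and 9.2 uM bortezomib (0%).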

Test [2] is described as follows: High-throughput drug toxicity screening in the BPDCN cell line Cal-1 (AID 1224825; call rule not given here). The conditions noted are these: Cal-1 BPDCN cell viability, qHTS; at 45.8 µM (top of the series) unless noted. The method, boiled down:
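Percent activity derived from CellTiter-Glo luminescence, scaling DMSO to 100% and 9.2 uM final bortezomib to 0%. BPDCN Cal-1 cells (500/well, RPMI plus 10% FBS) incubated with compounds 48 hours at 37C before reading.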

Test [3] is described as follows: qHTS assay for measurement of the activity of small molecule inhibitors on Zika virus induced Caspase-3 activity in human iPSC derived neural progenitor cells (hNPCs) (AID 1224857). Also: % of control where 0% means no effect; nearly all actives have a fitted effect of over 65% in size. The method, boiled down:
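Caspase-3/7 induction by a 6-hour ZIKV infection was quantified with a luminescent Caspase-Glo 3/7 reagent incubated 30 minutes at room temperature. Compounds were preincubated with hNPCs for 1 hour; inhibition was calculated against uninfected and infected control wells.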

The nature of test [4]: qHTS assay for measurement of the activity of small molecule inhibitors on Zika virus induced Caspase-3 activity in human astrocytoma cells (AID 1224859).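 Also: plate controls were ZIKV-infected untreated cells for no effect and uninfected cells for full effect.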 The method, boiled down: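 In SNB-19 cells plated at 250 cells/well and grown 16-20 h, compounds were applied 1 h before ZIKV (2 FFU/cell). Six hours later caspase-3/7 luminescence was recorded.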
Test [5] is described as follows: qHTS Screen of the MIPE 4.0 Collection Against Ewings Sarcoma (RDES) (AID 1259252). Also: nearly all actives have a fitted effect of over 35% in size. Also: potency is read from the fitted curve at half-maximal effect. The method, boiled down: (§1)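 After a 4 h attachment period in RPMI/5% FBS, cells were pin-dosed with test compounds; DMSO served as negative and 9.2 uM bortezomib (final) as positive control. Luminescent CellTiter-Glo signal at 48 h defined viability.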
Test [6] is described as follows: qHTS Screen of the MIPE 4.0 Collection Against Ewings Sarcoma (TC32) (AID 1259256). Also: nearly all actives have a fitted effect of over 45% in size. Also: potency is read from the fitted curve at half-maximal effect. The method, boiled down: as §1
A short description of test [7]: Identifying Small Molecule Inhibitors of Pancreatic Cancer Stem Cells (SN12C, Adherent) (AID 1259358).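 Also: cell survival measured after 48 h of compound exposure.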 Also: potency is read from the fitted curve at half-maximal effect. A digest of the protocol:
(§2)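 Adherent (2D) versus sphere (3D) formats; spheres generated 14 d in SCM beforehand. Compound transferred by pin tool after 4 h, 48 h incubation, CellTiter-Glo endpoint.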

Test [8] can be described thus: Identifying Small Molecule Inhibitors of Pancreatic Cancer Stem Cells (SN12C, Spheroid) (AID 1259360). Also: potency is read from the fitted curve at half-maximal effect.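 As to viability (% of control): 100% = DMSO-treated cells and 0% = wells without cells.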 The conditions noted are these: Potency: SN12C spheroid viability. The method, boiled down: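 Viability is scored by CellTiter-Glo luminescence 48 h after dosing, expressed as percent activity against vehicle and no-cell references. Spheroid formats rely on cells cultured 14 days in stem cell media beforehand.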

Test [9] can be described thus: P-glycoprotein substrates identified in KB-8-5-11 adenocarcinoma cell line, qHTS therapeutic library screen (AID 1346987). Also: nearly all actives have a fitted effect of over 65% in size. Also: potency is read from the fitted curve at half-maximal effect. A digest of the protocol:
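Luminescence from CellTiter-Glo, read 5 min after addition, quantified survival of KB-8-5-11 (P-gp-overexpressing) cells exposed to compounds for 72 h. AC50 was derived from concentration-response curves.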

Test [10] can be described thus: qHTS Screen of the MIPE 4.0 Collection Against Ewings Sarcoma (EW8) (AID 1259255). Also: nearly all actives have a fitted effect of over 35% in size. Also: potency is read from the fitted curve at half-maximal effect.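 As to viability: 100% = DMSO-treated cells and 0% = medium-only wells without cells.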 The method, boiled down:
as §1

A short description of test [11]: qHTS assay to identify small molecule inhibitors of chordoma cells - UCH-1 (AID 1259355). Also: % is scaled to controls: 0 for no effect and ±100 for the full control effect; nearly all actives have a fitted effect of over 55% in size. The method, boiled down:
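800 cells/well, overnight attach; compounds pinned at 15 concs, then auranofin/camptothecin/doxorubicin/rubitecan/topotecan combo added; 48hr 37 C, 5% CO2; CellTiter-Glo, 30min RT, luminescence.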

Test [12] can be described thus: Natriuretic polypeptide receptor (hNpr1) antagonism - Pilot counterscreen GloSensor control cell line (AID 1347045; calls by dose curve; also: % is scaled to controls: 0 for no effect and ±100 for the full control effect). A digest of the protocol:
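Cells were first seeded and incubated overnight at 37C, then loaded with 2% GloSensor substrate for 2 h. Compounds were added for 30 min at room temperature, followed by a baseline read, 50 uM SNP and a final read after 20 min.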

A short description of test [13]: Identifying Small Molecule Inhibitors of Pancreatic Cancer Stem Cells (A278, Adherent) (AID 1259361). Also: nearly all actives have a fitted effect of over 35% in size.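 As to viability (% of control): 100% = DMSO-treated cells and 0% = cell-free media-only wells.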 A digest of the protocol: as §2
The nature of test [14]: qHTS Screen of the MIPE 4.0 Collection Against Ewings Sarcoma (TC71) (AID 1259253). Also: nearly all actives have a fitted effect of over 40% in size. Also: potency is read from the fitted curve at half-maximal effect. The method, boiled down: as §1
Test [15] in a line: qHTS assay to identify small molecule inhibitors of chordoma cells - UCH-2 (AID 1259356). Also: % is scaled to controls: 0 for no effect and ±100 for the full control effect.
Test [16] can be described thus: P-glycoprotein substrates identified in KB-3-1 adenocarcinoma cell line, qHTS therapeutic library screen (AID 1346986). Also: nearly all actives have a fitted effect of over 60% in size. The method, boiled down: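 Viability read by CellTiter-Glo after 72 h compound exposure in dose-response of KB-3-1 and KB-8-5-11 (P-gp-high) cells. Hits needed AC50 < 10 uM, >50% maximum response and curve class -1.1 to -2.4. Cherry-picks retested ± tariquidar, including pcDNA/MDR-19 HEK-293 pair.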

Test [17] is described as follows: Identifying Small Molecule Inhibitors of Pancreatic Cancer Stem Cells (Panc1, Adherent) (AID 1259362). Also: potency is read from the fitted curve at half-maximal effect.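 As to viability, % of control: compound exposure lasted 48 h before the viability read; plate controls were DMSO-treated cells for no effect and cell-free media wells for full effect.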 As to conditions: Potency: viability. The method, boiled down: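 Endpoint: ATP-based luminescence, 48 h drug exposure. Bortezomib at 9.2 uM final as full-kill control; DMSO vehicle as negative control; activity normalized between vehicle and cell-free wells.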

Test [18] in a line: Identifying Small Molecule Inhibitors of Pancreatic Cancer Stem Cells (Panc1, Spheroid) (AID 1259359).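 Also: compound exposure lasted 48 h before reading.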 The method, boiled down:
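Monolayer and spheroid cultures are compared. Spheroids form over 14 days in stem cell medium on hydrogel-coated low-attachment plates, then are exposed to compound for 48 h before CellTiter-Glo luminescence.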

SMILES strings stand for the structures. Inconclusive results are not listed. Active and inactive are the calls of the source. Unless noted, calls follow the shape of the dose curve; as a rule, active = well fitted curve in the direction sought with a large enough effect; inconclusive = small, poorly fitted or top-dose-only effect, or another doubt; inactive = no such curve, though single readings can be large; an effect the other way counts as inactive or inconclusive.

`Nc1nccc(-c2ccc3noc(-c4ccc(Cl)cc4)c3c2)n1`: the cell viability, % of control (lower = more cytotoxic) in [1] came to 68.4%. Further, the viability (% of control) in test [2] amounted to 46.9%. Besides, the Potency entry in [3], in test [4], in [7], in test [8] and in test [9] was “inactive” in each case. Further, the Potency in [5] was 5.9 µM (active); in test [6], 23.5 µM (active).
`Cc1[nH]c(=O)c(C#N)cc1-c1ccncc1`: the cell viability, % of control (lower = more cytotoxic) in [1] came to 244%. In [2], the viability (% of control) amounted to 23%. The Potency entry in [3], in test [5], in test [10], in [6], in test [11] and in test [9] was “inactive” in each case.
`CCn1cc(C(=O)O)c(=O)c2cc(F)c(N3CCNC(C)C3)c(F)c21` (stereo unspecified): in test [1], the cell viability, % of control (lower = more cytotoxic) is 176%. Besides, the viability (% of control) in test [2] is 107%. The Potency result in test [3], in test [5], in test [10], in [6] and in test [11] was “inactive” each time. Moreover, in test [12], the outcome was inactive.
`O=C(Nc1ccc(F)c(C(F)(F)F)c1)Nc1nnc(-c2ccncc2)s1`: the cell viability, % of control (lower = more cytotoxic) in test [1] came out at 131%. The viability (% of control) in [2] is 101%. Further, the Potency entry in test [3], in test [4], in test [7] and in test [9] was “inactive” throughout. Also, the IC50 (viability decrease) in [13] was 14.8 µM (active).
Take `Cc1cc([C@@H](C)Nc2ccccc2C(=O)O)c2nc(N3CCOCC3)cc(=O)n2c1`: the cell viability, % of control (lower = more cytotoxic) in [1] was determined as 13.7% [at 92.2 µM]. Moreover, the viability (% of control) in test [2] was found to be 27.7% [at 92.2 µM]. The Potency entry in [3] was “inactive”. Also, the Potency is 3.03 µM (active) in test [5]; 34 µM (active) in test [14]; 42.9 µM (active) in [10]; 34 µM (active) in test [6]; 9.35 µM (active) in test [7]; 14.8 µM (active) in test [8].
Take `CCCc1nn(C)c2c(=O)[nH]c(-c3cc(S(=O)(=O)N4CCN(C)CC4)ccc3OCC)nc12`: the cell viability, % of control (lower = more cytotoxic) in test [1] was 91.7%. For the same compound, the viability (% of control) in test [2] was 81.8%. The Potency entry in test [3], in [4], in test [7], in test [8] and in test [16] was “inactive” each time. In addition, the Potency in test [5] was 14.8 µM (active); in [6], 5.26 µM (active); in [9], 13.2 µM (active). For the same compound, the call in test [15] was inactive. For the same compound, the IC50 (viability decrease) entry in [13] is “inactive”.
`N#Cc1ccc(C(c2ccc(C#N)cc2)n2cncn2)cc1`: the cell viability, % of control (lower = more cytotoxic) in test [1] stood at 33%. Besides, the viability (% of control) in test [2] amounted to 70.2%. The Potency entry in [3], in [4], in [7], in test [8] and in test [9] was “inactive” throughout. Further, the Potency in test [10] was 20.9 µM (active); in test [6], 14.8 µM (active). In test [13], the IC50 (viability decrease) result is “inactive”.
On to `CCCS(=O)(=O)Nc1ccc(F)c(C(=O)c2c[nH]c3ncc(-c4ccc(Cl)cc4)cc23)c1F`, for which, in [1], the cell viability, % of control (lower = more cytotoxic) worked out at 453%. In addition, the viability (% of control) in test [2] was 99.1%. Further, the Potency result in test [3], in test [7] and in [9] was “inactive” in each case. For the same compound, the Potency was 13.2 µM (active) in test [5], 14.8 µM (active) in [14] and 20.9 µM (active) in test [6].
Consider `NC(=O)C1CCCc2c1[nH]c1ccc(Cl)cc21` (stereo unspecified), for which, in [1], the cell viability, % of control (lower = more cytotoxic) is 67%. Moreover, the viability (% of control) in test [2] was found to be 67.2%. Besides, the Potency entry in test [3], in test [4], in test [10], in [7], in test [8] and in test [17] was “inactive” in each case. Besides, the Potency result in test [9] is “inactive”. The Potency in [5] is 6.62 µM (active).
Turning to `CCOC(=O)C1=C[C@]2(CC)CCCN3CCc4c(n1c1ccccc41)[C@@H]32`, the cell viability, % of control (lower = more cytotoxic) in test [1] was 13.3%. Moreover, in test [2], the viability (% of control) was 2.19%. Besides, the Potency result in test [3] and in test [11] was “inactive” throughout. Also, the Potency in test [5] was 23.5 µM (active); in [14], 20.9 µM (active); in test [10], 18.7 µM (active); in test [6], 18.7 µM (active); in test [9] it was 26.4 µM (active). The call in test [15] and in [12] was inactive.
In the case of `OC[C@H](Cc1ccccc1)Nc1nc(Oc2ccc3c(c2)CCC3)nc2c1ncn2Cc1ccc(-c2ccccc2)cc1`, the cell viability, % of control (lower = more cytotoxic) in test [1] came out at 408%. Also, in [2], the viability (% of control) is 56.2%. The Potency result in [3], in test [4] and in test [7] was “inactive” each time. Also, the Potency in [5] was 14.8 µM (active); in test [6], 6.62 µM (active); in test [17], 1.32 µM (active).
In the case of `CCn1c(-c2nonc2N)nc2c(C#CC(C)(C)O)ncc(OC[C@H]3CCCNC3)c21`, in [1], the cell viability, % of control (lower = more cytotoxic) was determined as 64.9%. The viability (% of control) in test [2] came out at 8.62%. For the same compound, the Potency entry in [3], in test [7], in test [18] and in test [9] was “inactive” each time. In addition, the results for the Potency in test [5], in test [10] and in test [6] were 23.5 µM (active), 23.5 µM (active) and 18.7 µM (active), respectively.
Consider `CCOc1cc(C=C2C(=O)N(c3ccccc3)N=C2C)cc(Cl)c1OCC(=O)OC`, for which the cell viability, % of control (lower = more cytotoxic) in test [1] was 14.1%. Moreover, the viability (% of control) in test [2] stood at 61.6%. Moreover, the Potency entry in test [3], in test [4], in test [7], in test [8] and in test [9] was “inactive” each time. Moreover, the Potency in [5] was 5.26 µM (active); in [6] it was 5.9 µM (active).
`Nc1nc2[nH]cc(CCc3ccc(C(=O)N[C@@H](CCC(=O)O)C(=O)O)cc3)c2c(=O)[nH]1`: in test [2], the viability (% of control) is 37.4%. Also, the Potency entry in [3], in [11] and in test [8] was “inactive” throughout. Also, the Potency in test [14] was 0.264 µM (active); in test [6], 0.662 µM (active); in test [7] it was 0.662 µM (active). Moreover, the result in test [15] was inactive.
Take `CC(C[N+](C)(C)C)OC(N)=O` (stereo unspecified): the viability (% of control) in test [2] came to 120%. Further, the Potency entry in [3], in test [4], in [5], in test [14], in test [10] and in [6] was “inactive” each time. In addition, the Potency result in test [11] and in test [9] was “inactive” each time. Moreover, in test [12], the outcome was inactive.
